According to PubChem BioAssay (NCATS):
“And” between values parts separate entries of the source, which are not always exact repeats. Equal entries are not always repeated. Results filed as inconclusive are left out. The source made the active and inactive calls. Unless noted, the call rests on the fitted dose curve; in most records, active means well fitted curve in the direction sought with a large enough effect; inconclusive means small, poorly fitted or top-dose-only effect, or another doubt; inactive means no such curve, though single readings can be large; an effect the other way counts as inactive or inconclusive.

Legend:
[1] = P-glycoprotein substrates identified in KB-8-5-11 adenocarcinoma cell line, qHTS therapeutic library screen (AID 1346987); further: potency means the concentration at half of the fitted maximal effect; nearly all actives have a fitted effect of over 65% in size
Summary of the method: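 Steps: plate 500 KB-8-5-11 cells/well in DMEM + 10% FCS (colchicine removed); pin compounds in dose-response; incubate 72 h, 37 degree C, 5% CO2; add CellTiter-Glo, 5 min; read luminescence.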

[2] = tested on: Zika virus NS2B-NS3 protease (linked construct); assay: Primary screen NINDS Rhodamine qHTS for Zika virus inhibitors (AID 1347160); further: nearly all actives have a fitted effect of over 55% in size
Summary of the method: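 Purified NS2B-NS3 protease with the NS2B hydrophilic domain joined by a flexible linker (25 nM) in 10 mM Tris-HCl pH 8.0, 0.01% Tween 20, preincubated 15 min at RT with compound; Rhodamine110 peptide substrate 1.5 µM; fluorescence change over 15 min; 4-parameter Hill fit.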

[3] = biological target: Calcium and integrin-binding protein 1 (Homo sapiens) (UniProt Q99828); assay: Primary qHTS for Identification of Calcium Integrin Binding Protein 1 (CIB1) Competitor (AID 1508620);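 further: GST tagged CIB1 binding a fluorescein labelled alphaIIb integrin peptide tracer; top concentration of the series differs between compounds; on the % scale 0 is the no-effect control and ±100 the full control effect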
Summary of the method: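 Fluorescence polarization competition: GST-tagged CIB1 (1 uM final) preincubated with compound 15 min at room temperature, then FITC-labelled alphaIIb peptide (100 nM final) added. After 15 min at room temperature, polarization read at Ex 480/Em 540.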

[4] = Primary qHTS for inhibitors of nuclear receptor binding SET domain protein 2 (NSD2) in an isogenic RCH-ACV NSD2 p.E1099K mutant (9B) (AID 1645876); further: potency means the concentration at half of the fitted maximal effect; nearly all actives have a fitted effect of over 70% in size
[5] = Primary qHTS for inhibitors of nuclear receptor binding SET domain protein 2 (NSD2) in an RCH-ACV wild type WT cells (2C) (AID 1645877); further: potency means the concentration at half of the fitted maximal effect; nearly all actives have a fitted effect of over 70% in size
[6] = biological target: Glutathione peroxidase 1 (Homo sapiens) (UniProt P07203); assay: Primary qHTS Assay for Inhibitors of Recombinant Selenoprotein Glutathione Peroxidase 1 (GPX1) (AID 1845191); further: nearly all actives have a fitted effect of over 65% in size; further: potency means the concentration at half of the fitted maximal effect
Summary of the method: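 GR-coupled assay: compounds preincubated 30 min at room temperature with GPX1, then reaction started with CHP; final 10 nM GPX1, 1 mM GSH, 0.5 mM CHP, 0.5 mM NADPH, 100 nM GR, 0.01% BSA, pH 7.5 Tris buffer. NADPH fluorescence (340/450 nm) read at 0 and 15 min.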

[7] = biological target: Phospholipid hydroperoxide glutathione peroxidase GPX4 (Homo sapiens) (UniProt P36969); assay: Primary qHTS Assay for Inhibitors of Recombinant Selenoprotein Glutathione Peroxidase 4 (GPX4) (AID 1845192); conditions: outcome: dose series up to 50 µM unless noted; further: nearly all actives have a fitted effect of over 65% in size; further: potency means the concentration at half of the fitted maximal effect
Summary of the method: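 GR-coupled assay: recombinant GPX4 preincubated 30 min with compound at room temperature; final 200 nM GPX4, 1 mM GSH, 0.5 mM cumene hydroperoxide, 0.5 mM NADPH, 100 nM GR, 0.01% BSA, pH 7.5 Tris. NADPH fluorescence (340/450 nm) read at 0 and 15 min.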

[8] = biological target: Luciferin 4-monooxygenase (Photinus pyralis) (UniProt P08659); assay: Primary firefly luciferase (FLuc) qHTS assay for identification of artifact compounds. (AID 1845220); further: nearly all actives have a fitted effect of over 60% in size
Summary of the method: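 Enzymatic FLuc inhibition assay: compounds pre-exposed to luciferin/ATP (10 uM each) for 15 min, then purified P. pyralis enzyme at 10 nM added. Read-out: luminescence at 5 min.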

[9] = Primary fluorescence-based thiol-reactive (MSTI) qHTS assay for identification of artifact compounds. (AID 1845221);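 further: thiol-reactive compounds lower the probe fluorescence signal; nearly all actives have a fitted effect of over 65% in size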
Summary of the method: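 Reactivity toward the thiol probe MSTI (4 uM) is scored by fluorescence at Ex/Em 525/598 nm after 1 h at room temperature. Acetyl-MSTI and MSTI define the activity scale.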

[10] = tested on: Nanoluciferase (engineered Oplophorus gracilirostris luciferase); assay: Primary Nanoluciferase (NLuc) qHTS assay for identification of artifact compounds. (AID 1845222);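 further: NLuc secreted into diluted conditioned medium of S16 cells; 0% = DMSO and -100% = no enzyme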
Summary of the method: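 S16 cell supernatant NLuc, 1:55; cpds qHTS; 15 min RT dark; Nano-Glo substrate 1:100, 5 min; luminescence; Hill fit of % inhibition.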

[11] = Primary redox qHTS assay for identification of artifact compounds. (AID 1845223);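 further: 0% = DMSO and 100% = reference compound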
Summary of the method: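 Amplex Red (25 uM) and HRP (250 mU/mL) in HBSS, with compounds for 15 min, then 250 uM DTT for 30 min, room temperature, dark. Fluorescence 525/598 nm read; normalized to DMSO and 10 uM DA3003; Hill fit.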

[12] = qHTS drug screen for cell cycle checkpoint inhibitors in PARPi-resistant BRCA-mutant ovarian cancer cell lines. (AID 1963452; calls by dose curve); conditions: PEO1/OlaR viability, CellTiter-Glo luminescence, 96 h, stronger effect = lower value
Summary of the method: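 PEO1, PEO4 and PEO1/OlaR ovarian cancer cells, 600 per well, exposed 96 h at 37C to a dilution series. Viability read by CellTiter-Glo luminescence, normalized to DMSO and empty wells; activity summarized as Z-AUC.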

[13] = tested on: OV90; assay: Primary qHTS to identify gynecologic anti-cancer compounds using libraries of approved drugs and bioactive compounds (AID 1345084); conditions: Gynecologic cancer cell panel viability, ATPlite luminescence, 48 h; series mostly up to 57.5 µM; further: nearly all actives have a fitted effect of over 55% in size; further: potency means the concentration at half of the fitted maximal effect
Summary of the method: (§1)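 Measured: luminescence after ATPlite addition (15 min, RT). Exposure: 48 h, 37 C, 5% CO2.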

[14] = tested on: HeLa; assay: as above; conditions: Gynecologic cancer cell panel viability, ATPlite luminescence, 48 h; series mostly up to 57.5 µM
Summary of the method: as §1

[15] = tested on: Hek293T; assay: as above; conditions: Gynecologic cancer cell panel viability, ATPlite luminescence, 48 h, control line for the selectivity index; series mostly up to 57.5 µM
Summary of the method: as §1

[16] = tested on: Es-2; assay: as above; conditions: Gynecologic cancer cell panel viability, ATPlite luminescence, 48 h; series mostly up to 57.5 µM
Summary of the method: as §1

[17] = tested on: JEG-3; assay: as above; conditions: Gynecologic cancer cell panel viability, ATPlite luminescence, 48 h; series mostly up to 57.5 µM
Summary of the method: as §1

[18] = tested on: Tov112D; assay: as above; conditions: Gynecologic cancer cell panel viability, ATPlite luminescence, 48 h; series mostly up to 57.5 µM
Summary of the method: as §1

[19] = Drug repurposing screens with cells derived from glioblastoma tumor samples (AID 1345199); conditions: GBM patient neurospheres viability, ATP luminescence, 48 h; further: nearly all actives have a fitted effect of over 40% in size; further: potency means the concentration at half of the fitted maximal effect; on activity, negative = cell killing: on the % scale 0 is the no-effect control and ±100 the full control effect
Summary of the method: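 Four patient lines of CD133+ GBM neurospheres were screened at several concentrations; hits were retested in those lines plus three slower-growing GBM lines, using 48-hour treatment and ATP-based viability.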

[20] = measured here: PEO1 parental Z-AUC

Sequence of Glutathione peroxidase 1 (Homo sapiens) (P07203 whole entry, looked up): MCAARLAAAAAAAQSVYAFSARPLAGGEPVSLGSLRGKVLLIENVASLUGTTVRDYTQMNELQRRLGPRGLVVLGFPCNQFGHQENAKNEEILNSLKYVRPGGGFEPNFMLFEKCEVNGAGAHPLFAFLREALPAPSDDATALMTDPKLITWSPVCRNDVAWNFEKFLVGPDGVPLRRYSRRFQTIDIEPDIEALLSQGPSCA
Sequence of Phospholipid hydroperoxide glutathione peroxidase GPX4 (Homo sapiens) (P36969 whole entry, looked up): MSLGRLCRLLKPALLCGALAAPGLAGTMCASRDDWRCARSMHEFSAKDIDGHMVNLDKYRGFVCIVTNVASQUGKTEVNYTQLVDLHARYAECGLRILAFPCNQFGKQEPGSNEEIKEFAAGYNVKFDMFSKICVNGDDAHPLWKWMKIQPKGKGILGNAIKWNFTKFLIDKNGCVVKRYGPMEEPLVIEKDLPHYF
Sequence of Calcium and integrin-binding protein 1 (Homo sapiens) (Q99828 whole entry, looked up): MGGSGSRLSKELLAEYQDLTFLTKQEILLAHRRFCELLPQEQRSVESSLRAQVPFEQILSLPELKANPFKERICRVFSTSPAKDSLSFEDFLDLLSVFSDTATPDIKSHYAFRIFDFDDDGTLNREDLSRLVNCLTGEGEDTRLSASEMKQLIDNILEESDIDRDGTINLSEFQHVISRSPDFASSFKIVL

COc1ccc(-c2cc(C(O)C3CCCCN3)c3ccccc3n2)cc1 (configuration not stated)
-0.334: Z-AUC ([12]; measured here: PEO4 Z-AUC)
active: Potency [1] 20.6 µM | Potency [4] 7.42 µM | Potency [5] 4.68 µM | Potency [6] 20.2 µM | Potency [7] 22.7 µM | Potency [13] 31.6 µM
inactive: Potency [2] | outcome [3] | Potency [8] | Potency [9] | Potency [10] | Potency [11] | Z-AUC [12] -0.506
-0.864: Z-AUC [12, 20]

COc1cc2nc(N3CCN(C)CC3)nc(NC3CCN(Cc4ccccc4)CC3)c2cc1OC
active: Potency [1] 16.4 µM | Potency [4] 6.49 µM | Potency [5] 5.78 µM | Potency [13] 22.4 µM
inactive: Potency [2] | outcome [3] | Potency [6] | Potency [8] | Potency [9] | Potency [10] | Potency [14] | Potency [15]

COc1ccc(NC(=O)N2CCc3c2ccc2ccccc32)cc1N1CCN(C)CC1
inactive: Potency [2] | outcome [3] | Potency [6] | Potency [7] | Potency [8] | Potency [10] | Potency [11] | Potency [16] | Potency [14] | Potency [15] | Potency [17] | Potency [13] | Potency [18]
active: Potency [4] 14.5 µM | Potency [5] 14.5 µM

CN(CC(=O)N1CCOCC1)Cc1c(Cl)cccc1NC(=O)c1ccccc1
active: Potency ([19]; tumour line A) 35.5 µM
inactive: Potency [6] | Potency [7] | activity, negative = cell killing ([19]; at 45.9 µM (top of the series), tumour line B) -3.67% | activity, negative = cell killing ([19]; at 45.9 µM (top of the series), tumour line D) -22.4% | activity, negative = cell killing ([19]; at 46.1 µM (top of the series), tumour line C) -9.11%

NC(=Nc1ccc(CCNCc2cccc(Cl)c2)cc1)c1cccs1
active: Potency [1] 23.1 µM | Potency [4] 11.5 µM | Potency [5] 11.5 µM
inactive: Potency [2] | outcome [3] | Potency [6] | Potency [7] | Potency [8] | Potency [9] | Potency [10] | Potency [11] | Potency [16] | Potency [14] | Potency [15] | Potency [18]

Clc1ccccc1CNCC1CCC(CNCc2ccccc2Cl)CC1 (configuration not stated)
inactive: Potency [2] | outcome [3] | Potency [6] | Potency [7] | Potency [8] | Potency [9] | Potency [10] | Potency [11] | Potency [14] | Potency [15] | Potency [13]
active: Potency [4] 18.3 µM | Potency [5] 20.5 µM

C=CC(=O)Nc1cccc(Nc2nc(Nc3ccc(Oc4ccnc(C(=O)NC)c4)cc3)ncc2F)c1
active: Potency [4] 10.3 µM and 5.9 µM | Potency [5] 10.3 µM and 6.61 µM
inactive: outcome [3] | Potency [6] | Potency [7] | Potency [8] | Potency [9] | Potency [10] | Potency [11] | Z-AUC [12] -0.493 | Potency [17] | Potency [13]
-0.427: Z-AUC ([12]; measured here: PEO4 Z-AUC)
-0.105: Z-AUC [12, 20]

C=C1C(=O)O[C@@H]2C[C@@H](C)[C@]34C[C@]5(C(=O)O[C@H]6CC(C)=C([C@H](C)CCCO)[C@H](OC(=O)C(C)CC)[C@H]65)[C@@H](C(C)=C3C[C@@H]12)[C@H]4OC(C)=O (some centres not stated)
inactive: Potency [2] | outcome [3] | Potency [6] | Potency [7] | Potency [8] | Potency [10] | Potency [11] | Potency [16] | Potency [14] | Potency [17] | Potency [13] | Potency [18]
active: Potency [4] 2.16 µM | Potency [5] 1.53 µM

OC(CNCCc1c[nH]c2ccccc12)Cn1c2ccccc2c2ccccc21 (configuration not stated)
inactive: outcome [3] | Potency [6] | Potency [7] | Potency [8] | Potency [9] | Potency [10] | Potency [11] | Potency [16] | Potency [14] | Potency [15] | Potency [17] | Potency [13] | Potency [18]
active: Potency [1] 16.4 µM | Potency [4] 5.15 µM | Potency [5] 4.59 µM

O=C(C1=CCN2c3c(cccc31)OC[C@H]2CN1CCOCC1)c1cccc2ccccc12
inactive: Potency [2] | outcome [3] | Potency [6] | Potency [7] | Potency [8] | Potency [9] | Potency [10] | Potency [15] | Potency [17]

COc1ccccc1-c1c[nH]c2ncc(-c3cncc(C(=O)N(C)C)c3)cc12
inactive: Potency [2] | outcome [3] | Potency [6] | Potency [7] | Potency [8] | Potency [9] | Potency [10] | Potency [16] | Potency [17] | Potency [13]

CC(=O)Nc1nc2c(Oc3cc(-c4ccc(C(F)(F)F)cc4)ncn3)cccc2s1
inactive: outcome [3] | Potency [6] | Potency [7] | Potency [8] | Potency [9] | Potency [10] | Potency [11] | Potency [17] | Potency [18]
active: Potency [4] 6.49 µM | Potency [5] 4.09 µM

CCOP(=O)(Cc1ccc(C(=O)Nc2ccc(Br)cc2C#N)cc1)OCC
inactive: Potency [2] | outcome [3] | Potency [6] | Potency [8] | Potency [9] | Potency [10] | Potency [16] | Potency [14] | Potency [15] | Potency [17] | Potency [13] | Potency [18]
